Consider 40 molecules from PubChem BioAssay (Tox21).

A number with no mark means an inactive call. Entries that show only a call come without a potency. The source made the active and inactive calls. Calls follow the shape of the full dose curve.
Potency is read from the fitted curve at half-maximal effect.

This assay in a line: G protein-coupled receptor (GPCR) small molecule agonists, calcium flux assay: HEK293 wild type cell line counter screen (AID 1920065). The note with it: HEK293 WT calcium flux, fluorescence, agonist mode; series mostly up to 57.6 µM. From the text:
U.S. Tox21 Program National Center for Advancing Translational Sciences [NCATS] Division of Preclinical Innovation [DPI] U.S. Environmental Protection Agency [EPA] National Institutes of Environmental Health Sciences [NIEHS] National Toxicology Program [NTP] U.S. Food and Drug Administration [FDA] Assay overview: The increased intracellular calcium release that occurred upon G protein-coupled receptor (GPCR) activation led to the frequent use of calcium flux assays to detect GPCR activation. For the purpose of studying and screening compounds that may activate GPCR, receptor-overexpressing models were typically generated using Hek293 wild-type (WT) cells. In order to eliminate the compounds that may have induced calcium release for non-specific activation, a counter-assay utilizing calcium flux on Hek293 WT cells was performed. The data were formulated in order to serve as a control for any calcium flux detection utilizing Hek293 cells with either GPCR overexpression or gene modification. The procurement of Hek293 WT cells from ATCC. Fluorescence intensity can be utilized to determine the activation of the compound in a calcium flux assay. As a counter control, this cell line was utilized to screen the Tox21 10K compound library.
Assay Protocol Summary: Hek293 cells were dispensed at 1500cells/4uL/well in 1536-well black wall/clear bottom plates using a multidrop dispenser. After the assay plates were incubated at a 37 C/5% CO2 incubator for 18 hours, 4 uL of Calcium Dye Solution was added to each well. The plates were incubated at 37 C for 1 hour. For agonist mode, 23 nL of compounds dissolved in DMSO, positive control (ATP) or DMSO only was transferred to the assay plate by a pin tool station. The fluorescence intensity in the plates was measured using FDSS 7000EX kinetic plate reader with a filter set of Ex/Em=480/540 for 3 min at 1 sec intervals. Each test compound was measured at 15 concentrations and in triplicates.
Background: Calcium flux is commonly read through the fluorescence of an indicator in the cells.
On to `CCOC(=O)/C=C/c1ccccc1`, for which the Potency result is “inactive”.
Same read-out and setting: in the case of `NNC(=O)CCCCC(=O)NN` it was “inactive”; in that of `CCN(CC)C(=O)c1ccc(O)c(OC)c1`, “inactive”; in that of `C[C@H](CCC(=O)O)[C@H]1CC[C@H]2[C@@H]3[C@H](O)C[C@@H]4C[C@H](O)CC[C@]4(C)[C@H]3CC[C@]12C`, “inactive”.
Consider `C/C=C/C(=O)C1=C(C)CCCC1(C)C`, for which the Potency result was “inactive”.
With `CCCC(=O)O[C@]1(C(=O)CCl)[C@@H](C)C[C@H]2[C@@H]3CCC4=CC(=O)C=C[C@]4(C)[C@@]3(F)C(=O)C[C@@]21C`, the Potency entry is “inactive”.
Still for that read-out and setting: the result for `OCCN1CCN(CCO)CC1` reads “inactive”; that for `Cc1ccc(Nc2c(F)cccc2Cl)c(CC(=O)O)c1`, “inactive”; that for `CCC(C)COC(C)=O` (stereo not given), “inactive”.
Consider `CC(=O)OCC=C(C)C`, for which the Potency result was “inactive”.
On the same count and under the same terms, in the case of `CCCCCCCCCCCCOCCOCCOCCOCCOCCOCCOCCOCCOCCO` it was “inactive”.
For `CCN1C=CN(C)C1C` (stereo not given), the Potency result was “inactive”.
With `CC1C2CC(CC2C2CCCC(O)C2)C1(C)C` (stereo not given), the Potency entry was “inactive”.
Same read-out and setting: the result for `CC(C)n1nc(-c2cc3cc(O)ccc3[nH]2)c2c(N)ncnc21` reads “inactive”; that for `CCCn1cc[n+](C)c1C`, “inactive”; that for `O=C[C@@H](O)[C@H](O)[C@H](O)CO`, “inactive”.
Same read-out and setting: in the case of `CCC(=O)/C=C/c1ccc(OC)cc1` it was “inactive”.
The same measure, in the same setting: the result for `CCCCCCCCNC` reads “inactive”; that for `CNc1ccc([N+](=O)[O-])cc1`, “inactive”; that for `COC(=O)C1=C(C)NC(COC(N)=O)=C(C(=O)OC(C)C)C1c1cccc(Cl)c1Cl` (stereo not given), “inactive”.
`Cc1ccccc1N=C(N)Nc1ccccc1C`: the Potency entry is “inactive”.
The same measure, in the same setting: in the case of `NO` it was “inactive”.
On the same count and under the same terms, the result for `CN1CCC(N(Cc2cccs2)c2ccccc2)CC1` reads “inactive”.
For `N=C(N)N1CCc2ccccc2C1`, the activation was -0.314% [at 5.23 µM].
Take `COCCOC[C@H](CC1(C(=O)NC2CCC(C(=O)O)CC2)CCCC1)C(=O)Oc1ccc2c(c1)CCC2` (stereo not given in full): the Potency entry was “inactive”.
On to `CCCCCCCCCCCCCCCCCBr`, for which the activation was -0.0398% [at 11.8 µM].
Turning to `O=C(/C=C/c1ccc(O)c(O)c1)O[C@@H](C(=O)O)[C@@H](OC(=O)/C=C/c1ccc(O)c(O)c1)C(=O)O`, the Potency result is “inactive”.
The same measure, in the same setting: in the case of `OCCN1CCN(CC/C=C2/c3ccccc3Sc3ccc(C(F)(F)F)cc32)CC1` it was “inactive”.
On the same count and under the same terms, in the case of `COc1ccc(-c2cc(=S)ss2)cc1` it was “inactive”; in that of `CN(C)CCN(Cc1ccccc1)c1ccccn1`, “inactive”.
For `C=C1C(C)(C)[C@@]2(Cl)C(Cl)[C@]1(Cl)C(Cl)(Cl)C2(Cl)Cl` (stereo not given in full), the Potency entry is “inactive”.
On the same count and under the same terms, the result for `COCCOC` reads “inactive”; that for `CC(=O)Nc1ccc(OCCOCCOc2ccc(NC(C)=O)cc2)cc1`, “inactive”.
Still for that read-out and setting: the result for `CCOC(=O)[C@@H](C)Oc1ccc(Oc2nc3ccc(Cl)cc3o2)cc1` reads “inactive”; that for `CCCc1ccc(OC)cc1`, “inactive”.
On the same count and under the same terms, the result for `COc1cc(Nc2c(C#N)cnc3cc(OCCCN4CCN(C)CC4)c(OC)cc23)c(Cl)cc1Cl` reads “inactive”; that for `CC(=O)c1ccc(C)cc1`, “inactive”; that for `O=C1OC2(c3ccccc31)c1ccc(O)c(Br)c1Oc1c2ccc(O)c1Br`, 19.5 µM (active).
For the molecule `C/C(=C\c1ccc(C(=O)O)cc1)c1ccc2c(c1)C(C)(C)CCC2(C)C`, the Potency entry is “inactive”.
Still for that read-out and setting: the result for `Oc1ccc(-c2ccccc2)c(Cl)c1` reads “inactive”.
